SW480 rerep – induces DNA re-replication in SW480 colon adenocarcinoma cells. SW480 DNA re-replication, Hoechst DNA content imaging, 48 h. Potency, µM (series often up to 46.1 µM), most hits filed as activators. hit rate 1.8% among 340,000. AID 624297; note: nearly all actives have a fitted effect of over 55% in size
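Image-based read-out: total Hoechst fluorescence of nuclei (405 nm excitation, 500-530 nm emission), with hits raising the fraction of high-intensity nuclei. SW480 colon cells incubated 48 hr with compounds at 37 C.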
HT1080NT lethal – kills 2HG-producing HT-1080-NT fibrosarcoma cells. HT-1080-NT fibrosarcoma viability, CellTiter-Glo ATP luminescence, 48 h. Potency, µM (top dose mostly 46.1 µM), hits mostly cytotoxic. hit rate 1.6% among 360,000. AID 686970;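 note: NT is the 2HG producing partner of a matched IDH1 knockdown line; nearly all actives have a fitted effect of over 55% in size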
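Fibrosarcoma NT cells, 750 per well in 5% FBS RPMI, were exposed to compound for 48 hours. Viability: CellTiter-Glo luminescence.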
KB-3-1 cytotox – kills parental KB-3-1 adenocarcinoma cells. KB-3-1 viability, CellTiter-Glo ATP luminescence, 72 h. Potency, µM (series often up to 46.1 µM), actives largely listed as cytotoxic. hit rate 1.4% among 400,000; note: nearly all actives have a fitted effect of over 60% in size
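KB-3-1 cells, DMEM (no phenol red) + 10% FBS; compound by pin transfer, 72 h, 37 °C. Readout: CellTiter-Glo luminescence after 10 min. Data normalized, curve-fitted.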
MCF10A rerep – induces DNA re-replication in MCF 10a normal breast cells; hit rate 2.9% among 350,000; Potency, µM (series often up to 46.1 µM), actives largely listed as activators; MCF 10A DNA re-replication, Hoechst nuclear intensity, 48 h; AID 624296; note: nearly all actives have a fitted effect of over 50% in size
KB-V1 MDR tox – kills drug-selected multidrug resistant KB-V1 cells | Potency, µM (series often up to 46.1 µM), actives largely listed as cytotoxic | KB-V1 MDR cells viability, CellTiter-Glo, 72 h | hit rate 3.4% among 400,000; note: nearly all actives have a fitted effect of over 60% in size
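Following 72 h at 37 degrees C with compound, KB-V1 cell viability was read by CellTiter-Glo luminescence, medium being phenol-red-free DMEM plus 10% FBS; concentration-response parameters came from normalized, curve-fitted qHTS data.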
HT1080 IDH1KD tx – HT-1080 IDH1 knockdown cell toxicity (counter line). Potency, µM (doses to about 46.1 µM), actives largely listed as cytotoxic. AID 686971. HT-1080 IDH1 knockdown viability, ATP luminescence, 48 h. hit rate 2% among 360,000
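Luminescent ATP read-out (CellTiter-Glo, 10 min at room temperature) after 48 h compound exposure at 37 °C gave viability of IDH1-knockdown HT-1080 cells. Activity was normalised to DMSO and cell-free wells, then fitted as concentration-response curves.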
Each line names hits and unclear results; the compound was inactive in the other large screens. Hits are enriched below; roughly 7.9% of the tested compounds scored in any of these assays. Calls come from the whole dose curve; as a rule, active = well fitted curve in the direction sought with a large enough effect; inconclusive = small, poorly fitted or top-dose-only effect, or another doubt; inactive = no such curve, though single readings can be large; an effect the other way counts as inactive or inconclusive.

CCOC(=O)c1ccc(Nc2nc(N3CCOCC3)nc(N3CCOCC3)n2)cc1	SW480 rerep inconclusive, MCF10A rerep inconclusive, HT1080 IDH1KD tx inconclusive
O=C(NCCCc1cnc[nH]1)NCCCN(Cc1ccc(Cl)cc1)c1ccc(Br)cn1	none (no result: SW480 rerep, HT1080NT lethal, MCF10A rerep, HT1080 IDH1KD tx)
Cc1nn(Cc2ccc(Cl)cc2)c(C)c1NC(=O)c1cc(C(C)C)on1	HT1080NT lethal inconclusive, MCF10A rerep inconclusive
CSC1(SC2=NCCN2)SC2(NCCN2)S1	SW480 rerep inconclusive, KB-3-1 cytotox inconclusive, MCF10A rerep 3.7µM, KB-V1 MDR tox inconclusive, HT1080 IDH1KD tx inconclusive
COc1ccc(NC(=O)c2nc(C)c(C3(C)CC(c4cccnc4)=NO3)s2)cc1 (stereo unspecified)	SW480 rerep 7.31µM, HT1080NT lethal inconclusive, KB-3-1 cytotox 4.61µM, MCF10A rerep inconclusive, KB-V1 MDR tox inconclusive, HT1080 IDH1KD tx 6.51µM
Cc1ccc(-c2c(C(=O)N3CCN(c4ccc(F)cc4)CC3)oc(=O)c3ccccc23)cc1	KB-V1 MDR tox inconclusive (no result: SW480 rerep, HT1080NT lethal, MCF10A rerep, HT1080 IDH1KD tx)
COc1ccc(NC(=O)CN(C)C(C)C(=O)N2CCCCC2)cc1 (stereo unspecified)	HT1080NT lethal inconclusive, KB-V1 MDR tox 11.6µM
COc1cccc(C(=O)Nc2nc3ccc(S(=O)(=O)N4CCCC4)cc3s2)c1	KB-3-1 cytotox 13µM, KB-V1 MDR tox inconclusive (no result: SW480 rerep, HT1080NT lethal, MCF10A rerep, HT1080 IDH1KD tx)
O=C(CSc1ccccc1)N1CCN(C(=O)c2ccco2)CC1	MCF10A rerep inconclusive
O=C(CN1CCN(Cc2cccc3ccccc23)CC1)NCCc1ccccc1	MCF10A rerep inconclusive
O=C(C1=C[C@@H](c2ccccc2)C[C@@H](OCc2ccc(CO)cc2)O1)N1CCN(Cc2ccc3c(c2)OCO3)CC1	SW480 rerep inconclusive, HT1080NT lethal inconclusive, KB-3-1 cytotox 10.3µM, MCF10A rerep inconclusive, KB-V1 MDR tox inconclusive, HT1080 IDH1KD tx 16.4µM
C/C=C/c1c(F)c(F)c(Oc2ccc(C(=O)O)cc2)c(F)c1F	HT1080NT lethal 16µM, MCF10A rerep inconclusive
CCCOc1c(Cl)cc(C(=O)Nc2ccc3c(c2)OCO3)cc1OCC	HT1080NT lethal inconclusive, KB-3-1 cytotox inconclusive, KB-V1 MDR tox inconclusive, HT1080 IDH1KD tx 10µM
COC(=O)c1c(NC(=O)c2ccc(C)cc2)sc(Cc2ccccc2)c1C	none
Cc1cc(C)cc(N2C(=O)CC(N3CCOCC3)C2=O)c1 (stereo unspecified)	MCF10A rerep 18µM
COC(=O)C1Cc2c([nH]c3ccccc23)CN1C(C)=O (stereo unspecified)	none
CCn1ncc(Br)c1C(=O)Nc1ccccc1C(=O)OC	KB-3-1 cytotox 20.6µM, KB-V1 MDR tox inconclusive
CC(C)N1CC(O)=C(c2nc3ccccc3[nH]2)C1=N	none
Cn1c(Cc2cccs2)nnc1SCC(=O)Nc1ccc(F)cc1F	none
CCOc1ccccc1CNC(=O)Cn1nc(C)c2c(C)n(-c3ccc(C)cc3)nc2c1=O	none
O=C(/C=C/c1ccc(O)cc1)c1ccc(O)cc1O	HT1080NT lethal 26µM, KB-3-1 cytotox inconclusive, MCF10A rerep 15µM, KB-V1 MDR tox inconclusive, HT1080 IDH1KD tx 23µM
O=C(NCCN1CCOCC1)NC1(C(F)(F)F)Oc2ccc(Cl)cc2O1 (stereo unspecified)	KB-3-1 cytotox 4.6µM, KB-V1 MDR tox inconclusive
COc1ccc(/C=N/n2c(SC)nnc2-c2ccccc2)c(OC)c1OC	SW480 rerep 5.8µM, KB-3-1 cytotox inconclusive, MCF10A rerep 15µM, KB-V1 MDR tox 5.2µM, HT1080 IDH1KD tx inconclusive
O=C(NNC1=C(C(=O)C(F)(F)F)CCC1)c1ccccc1O	HT1080NT lethal 23µM, KB-3-1 cytotox inconclusive, MCF10A rerep inconclusive, HT1080 IDH1KD tx inconclusive
O=C(NCCc1ccccc1)c1ccc2nc(-c3ccco3)c(-c3ccco3)nc2c1	SW480 rerep inconclusive, KB-3-1 cytotox inconclusive, MCF10A rerep 21µM, KB-V1 MDR tox inconclusive
N#C/C(=N/Nc1ccc([N+](=O)[O-])cc1)C(=N)N1CCCCC1	none
